Out of some 5,500 compounds screened, about 2,000 (36%) were called active. Another 18% or so got no clear call; they are omitted. Cut-off read from the data, not from the text of the source: active = normalized growth mostly below about 0.91 (no sharp cut-off); inconclusive = no clear call, values can overlap the other calls; inactive = mostly above about 0.92. This is one part of the list.
Assay: chemical genetic growth profiling, strain panel (AID 1159580);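 note: tested at 20 µM; growth read once vehicle control cultures reached saturation at 30 °C; 1 = growth at the plate median or of vehicle wells; lower values mean less growth of the strain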
Details: growth OD

Measured: normalized growth

Nc1ccc(C(=O)O)cc1
inactive: S. cerevisiae deletion strains, locus YJR066W, strain TOR1, hits give low values 0.968 | S. cerevisiae deletion strains, locus YJR075W, strain HOC1, hits give low values 1.01 | S. cerevisiae deletion strains, locus YKL009W, strain mrt4, hits give low values 1.02 | S. cerevisiae deletion strains, locus YKL068W, hits give low values 0.993 | S. cerevisiae deletion strains, locus YKL085W, strain MDH1 (second series), hits give low values 0.998 | S. cerevisiae deletion strains, locus YKL085W, strain MDH1, hits give low values 0.998 | S. cerevisiae deletion strains, locus YKL160W, strain elf1, hits give low values 1.03 | S. cerevisiae deletion strains, locus YKL190W, strain CNB1, hits give low values 0.996 | S. cerevisiae deletion strains, locus YKR001C, strain vps1, hits give low values 1.01 | S. cerevisiae deletion strains, locus YKR026C, strain gcn3, hits give low values 1.04 | S. cerevisiae deletion strains, locus YKR091W, strain srl3, hits give low values 1.02 | S. cerevisiae deletion strains, locus YLL001W, strain dnm1, hits give low values 1.03 | S. cerevisiae deletion strains, locus YLL026W, hits give low values 1.04 | S. cerevisiae deletion strains, locus YLL041C, strain sdh2, hits give low values 1.02 | S. cerevisiae deletion strains, locus YLR027C, strain aat2, hits give low values 1.02 | S. cerevisiae deletion strains, locus YLR039C, strain RIC1, hits give low values 0.996 | S. cerevisiae deletion strains, locus YLR058C, strain SHM2, hits give low values 1.01 | S. cerevisiae deletion strains, locus YLR102C, strain apc9, hits give low values 1.01 | S. cerevisiae deletion strains, locus YLR113W, strain HOG1, hits give low values 1.01 | S. cerevisiae deletion strains, locus YLR221C, strain rsa3, hits give low values 1.02 | S. cerevisiae deletion strains, locus YLR258W, strain gsy2, hits give low values 1.01 | S. cerevisiae deletion strains, locus YLR262C, strain YPT6 (second series), hits give low values 1.02 | S. cerevisiae deletion strains, locus YLR262C, strain YPT6, hits give low values 1.07 | S. cerevisiae deletion strains, locus YLR268W, strain sec22, hits give low values 1.02 | S. cerevisiae deletion strains, locus YLR320W, strain mms22, hits give low values 1.01 | S. cerevisiae deletion strains, locus YLR330W, strain CHS5, hits give low values 1.01 | S. cerevisiae deletion strains, locus YLR342W, strain FKS1 (second series), hits give low values 1.02 | S. cerevisiae deletion strains, locus YLR342W, strain FKS1, hits give low values 1.05 | S. cerevisiae deletion strains, locus YLR357W, strain rsc2, hits give low values 1.03 | S. cerevisiae deletion strains, locus YLR370C, strain arc18, hits give low values 1.02 | S. cerevisiae deletion strains, locus YLR371W, strain rom2, hits give low values 1.01 | S. cerevisiae deletion strains, locus YLR384C, strain iki3, hits give low values 1.01 | S. cerevisiae deletion strains, locus YLR418C, strain cdc73, hits give low values 1.03 | S. cerevisiae deletion strains, locus YML016C, strain PPZ1, hits give low values 1.01 | S. cerevisiae deletion strains, locus YML032C, strain rad52, hits give low values 1.01 | S. cerevisiae deletion strains, locus YML120C, strain ndi1, hits give low values 1.04 | S. cerevisiae deletion strains, locus YML124C, strain tub3, hits give low values 1.01 | S. cerevisiae deletion strains, locus YMR058W, strain fet3, hits give low values 1.04 | S. cerevisiae deletion strains, locus YMR078C, strain ctf18, hits give low values 1.02 | S. cerevisiae deletion strains, locus YMR125W, strain sto1, hits give low values 1.01 | S. cerevisiae deletion strains, locus YMR129W, hits give low values 1.03 | S. cerevisiae deletion strains, locus YMR205C, strain PFK2, hits give low values 1.03 | S. cerevisiae deletion strains, locus YMR223W, strain ubp8, hits give low values 1.01 | S. cerevisiae deletion strains, locus YMR231W, strain pep5, hits give low values 1.02 | S. cerevisiae deletion strains, locus YMR263W, strain SAP30, hits give low values 1 | S. cerevisiae deletion strains, locus YMR307W, strain GAS1, hits give low values 1.05 | S. cerevisiae deletion strains, locus YNL067W, strain RPL9B, hits give low values 1 | S. cerevisiae deletion strains, locus YNL071W, strain lat1, hits give low values 1.01 | S. cerevisiae deletion strains, locus YNL183C, strain NPR1, hits give low values 0.953 | S. cerevisiae deletion strains, locus YNL209W, strain ssb2, hits give low values 1.02 | S. cerevisiae deletion strains, locus YNL233W, strain BNI4, hits give low values 1.01 | S. cerevisiae deletion strains, locus YNL248C, strain rpa49, hits give low values 1.05 | S. cerevisiae deletion strains, locus YNL250W, strain rad50, hits give low values 1.01 | S. cerevisiae deletion strains, locus YNL271C, strain bni1, hits give low values 1.03 | S. cerevisiae deletion strains, locus YNL298W, strain CLA4, hits give low values 1.01 | S. cerevisiae deletion strains, locus YNL307C, strain MCK1, hits give low values 1.01 | S. cerevisiae deletion strains, locus YNL322C, strain KRE1 (second series), hits give low values 1.01 | S. cerevisiae deletion strains, locus YNR049C, strain mso1, hits give low values 1.02 | S. cerevisiae deletion strains, locus YNR052C, strain pop2, hits give low values 1 | S. cerevisiae deletion strains, locus YOL006C, strain TOP1, hits give low values 1.06 | S. cerevisiae deletion strains, locus YOL012C, strain htz1 2.07 | S. cerevisiae deletion strains, locus YOL147C, strain pex11, hits give low values 1.01 | S. cerevisiae deletion strains, locus YOR001W, strain rrp6, hits give low values 1.05 | S. cerevisiae deletion strains, locus YOR061W, strain CKA2, hits give low values 1.01 | S. cerevisiae deletion strains, locus YOR069W, strain VPS5, hits give low values 1.01 | S. cerevisiae deletion strains, locus YOR070C, strain gyp1, hits give low values 1.01 | S. cerevisiae deletion strains, locus YOR080W, strain dia2, hits give low values 1.04 | S. cerevisiae deletion strains, locus YOR083W, strain WHI5, hits give low values 1.05 | S. cerevisiae deletion strains, locus YOR106W, strain vam3, hits give low values 1.04 | S. cerevisiae deletion strains, locus YOR136W, strain idh2, hits give low values 1.02 | S. cerevisiae deletion strains, locus YOR144C, strain elg1, hits give low values 1.01 | S. cerevisiae deletion strains, locus YOR184W, strain ser1, hits give low values 1.02 | S. cerevisiae deletion strains, locus YOR231W, strain MKK1, hits give low values 1.01 | S. cerevisiae deletion strains, locus YOR265W, strain rbl2, hits give low values 1.01 | S. cerevisiae deletion strains, locus YOR270C, strain vph1, hits give low values 1.07 | S. cerevisiae deletion strains, locus YOR290C, strain snf2, hits give low values 1.01 | S. cerevisiae deletion strains, locus YOR316C, strain cot1, hits give low values 1.01 | S. cerevisiae deletion strains, locus YPL051W, strain arl3, hits give low values 1.04 | S. cerevisiae deletion strains, locus YPL078C, strain atp4, hits give low values 1.05 | S. cerevisiae deletion strains, locus YPL106C, strain sse1, hits give low values 1.03 | S. cerevisiae deletion strains, locus YPL240C, strain hsp82, hits give low values 1.01 | S. cerevisiae deletion strains, locus YPL256C, strain CLN2, hits give low values 1.02 | S. cerevisiae deletion strains, locus YPR119W, strain clb2, hits give low values 1 | S. cerevisiae deletion strains, locus YPR141C, strain kar3, hits give low values 1.01 | S. cerevisiae deletion strains, locus YPR163C, strain tif3, hits give low values 1.02 | S. cerevisiae deletion strains, locus YPR167C, strain met16, hits give low values 1.02 | S. cerevisiae deletion strains, strain wtn01, hits give low values 1.02 | S. cerevisiae strains, strain wild type, hits give low values 1

From PubChem BioAssay AID1159580 (chemical genetic matrix, 2015)
